Screening data from PubChem BioAssay.
Only some compounds are listed: those with a hit (about 3.8% of all), similar ones and a draw of the others.
HT1080 IDH1KD tx: qHTS for induction of synthetic lethality in tumor cells producing 2HG: qHTS for the HT-1080-IDH1KD cell line; HT-1080 IDH1 knockdown viability, ATP luminescence, 48 h; Potency, µM (top dose mostly 46.1 µM), for inactives: at the highest dose activity, negative = toxicity, actives largely listed as cytotoxic; 360,000 compounds, 2% hits; AID 686971, 2013;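 further: 0% = DMSO wells and -100% = cell-free medium wells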
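CellTiter-Glo luminescence after 48 h compound exposure at 37 degrees C of IDH1-knockdown HT-1080 cells in 5% FBS RPMI. %Activity scaled between DMSO wells and cell-free media wells, with curves fitted and assigned curve classes.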
ATXN2 expr inh: Primary qHTS for Inhibitors of ATXN expression. HEK-293 ATXN2-luciferase reporter, luminescence, 24 h. Potency, µM (series often up to 57 µM), without a hit: at the top dose activity change, negative = inhibition, usual class: inhibitors. 360,000 compounds, 0.72% hits; further: on the % scale 0 is the no-effect control and ±100 the full control effect; nearly all actives have a fitted effect of over 55% in size
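qHTS (up to 57 uM final) was run with 24 h compound exposure of reporter cells at 37 °C. Each well was multiplexed: SteadyGlo luminescence measured ATXN2-luciferase expression after a fluorogenic Gly-Phe-AFC viability readout (25 uM final).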
HT1080NT lethal: qHTS for induction of synthetic lethality in tumor cells producing 2HG: qHTS for the HT-1080-NT fibrosarcoma cell line. HT-1080-NT fibrosarcoma viability, CellTiter-Glo ATP luminescence, 48 h. Potency, µM (series often up to 46.1 µM), for the others: at the top dose activity, negative = less viability, hits mostly cytotoxic. 360,000 compounds, 1.6% hits. AID 686970, 2013;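 further: NT is the 2HG producing partner of a matched IDH1 knockdown line; 0% = DMSO-treated cells and -100% = media-only wells without cells; nearly all actives have a fitted effect of over 55% in size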
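Luminescent CellTiter-Glo readout after 48 hours of compound exposure at 37 degrees C defined viability of HT-1080-NT cells. Activity was normalized to DMSO wells and cell-free media wells; concentration-response curves were fitted and assigned curve classes.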
S2 tox: Viability Counterscreen for Primary qHTS for Inhibitors of ATXN expression; S2 cells (HEK-293 line with an ATXN2-luciferase reporter) viability, CellTiter-Fluor protease fluorescence, 24 h; Potency, µM (top dose mostly 56.7 µM), hits mostly cytotoxic; 400,000 compounds, 0.49% hits; further: nearly all actives have a fitted effect of over 40% in size
TGFb SMAD3 inh: qHTS for Inhibitors of TGF-b | Potency, µM (doses to about 46.1 µM), inactives show top-dose activity, negative = inhibition, most hits filed as inhibitors | HepG2 CAGA-GFP TGF-b/SMAD3 reporter, GFP fluorescence, 18 h; TGF-beta stimulated, 500 pg/mL final | 410,000 compounds, 1.2% hits; further: on the % scale 0 is the no-effect control and ±100 the full control effect; nearly all actives have a fitted effect of over 65% in size
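Using HEPG2 CAGA-GFP reporter cells at 1000 cells/well, we pinned test compounds, stimulated with recombinant TGF-beta (500 pg/mL final) and measured total well GFP after 18 h.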
HepG2 tox: qHTS for Inhibitors of TGF-b: Cytotox Counterscreen. 410,000 compounds, 0.76% hits. HepG2 CAGA-GFP viability, ATP luminescence, 18 h. AID 588856, 2011. Potency, µM (top dose mostly 46.1 µM), without a hit: at the top dose activity change, negative = cytotoxicity, hits mostly cytotoxic
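CellTiter-Glo luminescence gave cytotoxicity after 18 hours at 37 degrees C. The cells were HepG2 CAGA-GFP in 1% FBS DMEM, stimulated with 500 pg/mL TGF-beta after compound addition. %Activity was normalised to no-cell wells (complete cell-killing) and DMSO (no toxicity), and curves were fitted and classified.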
Starred values were filed as active, the others as inactive; i = inactive; u = inconclusive; x = not tested or not shown; ! = repeats disagree. The call rests on the fitted dose curve; in most records, active means well fitted curve in the direction sought with a large enough effect; inconclusive means small, poorly fitted or top-dose-only effect, or another doubt; inactive means no such curve, though single readings can be large; an effect the other way counts as inactive or inconclusive. Potency means the concentration at half of the fitted maximal effect.

SMILES | HT1080 IDH1KD tx | ATXN2 expr inh | HT1080NT lethal | S2 tox | TGFb SMAD3 inh | HepG2 tox
CCc1ccc(NC(=O)Cn2c(=O)n(CCC(=O)NCCc3ccc(Cl)cc3)c(=O)c3ccccc32)cc1 | x | 9% | x | i | 0% | -2%
CC1=C(C(=O)OCc2ccc3c(c2)OCO3)C(c2ccc(Cl)cc2)NC(=O)N1 (stereo not given) | 2.2µM* | u | 2.5µM* | i | u | -19%
CCCCCC(=O)N1C[C@@H](n2cc(-c3ccc(F)cc3)nn2)[C@H](O)C[C@@H]1c1ccc(C)cc1 | u | u | -23% | 16µM* | u | -29%
CCOc1ccc(N2CC(c3nc4ccccc4n3CCOc3ccccc3)CC2=O)cc1 (stereo not given) | x | u | x | u | 16µM* | -24%
COC(=O)c1ccccc1NC(=O)CSc1c2c(nc3ccc(Cl)cc13)CCCC2 | x | x | x | x | -27% | -14%
Cc1ccc(C(=O)NCCN2C3=NC[C@H](Cc4ccc(O)cc4)N3C[C@H]2Cc2ccc(O)cc2)cc1Br | 2% | 10% | 2% | i | -12% | -19%
Cc1cccc2sc(N(CCCN(C)C)C(=O)CN3C(=O)c4ccccc4C3=O)nc12 | 8% | x | 8% | i | -17% | -39%
CN1N=C(N)c2cn([C@@H]3O[C@H](COP(=O)(O)O)[C@@H](O)[C@@H]3O)c3ncnc1c23 | x | 71% | x | x | x | x
Cc1ccc(SC2=C(Sc3ccc(C)cc3)C(=O)c3ccccc3C2=O)cc1 | -2% | u | 3% | x | 7% | -9%
O=C(Nc1ccccc1)Nc1ccc(C(=O)N2CCCC2)cc1 | 12µM* | u | u | i | 26% | -62%
COc1ccccc1OCCCCN1CCC(C)CC1 | 6% | -15% | 16% | i | 5% | 1%
COc1ccc2ccccc2c1CN1CCc2nnc(C(NS(C)(=O)=O)C(C)C)n2CC1 (stereo not given) | x | x | x | i | x | x
CC1(C)CC(=O)C=C(c2ccc(-c3ccccc3)cc2)C1=O | -13% | -14% | -7% | u | 11% | -25%
CCn1c2ccc(C)cc2c2nnc(NN)nc21 | -17% | -19% | -5% | i | 14µM* | -30%
CCCc1nnc(NC(=O)c2nc(S(=O)(=O)Cc3cccc(C)c3)ncc2Cl)s1 | u | u | u | x | u | -99%
O=C(Nc1cnn(Cc2ccc(Cl)cc2Cl)c1)c1noc2c1CCCC2 | -17% | -15% | -12% | u | 16µM* | -2%
CCOc1ccc2nc(N3CCCC(C(=O)Nc4ccc(OC)c(Cl)c4)C3)sc2c1 (stereo not given) | x | x | x | x | u | -18%
Cc1ccc(NC(=O)C(=O)NCC(c2cccnc2)N2CCN(Cc3ccccc3)CC2)cc1C (stereo not given) | x | -11% | x | i | 9% | -30%
CCN(CC)CCOC(=O)c1ccc(NC(=O)CCCN2C(=O)S/C(=C/c3ccc(OC)cc3)C2=S)cc1 | 12µM* | 7.1µM* | u | u | -7% | -28%
COc1ccc(C(=O)C2CCN(C(=S)NCCc3ccc(OC)c(OC)c3)CC2)cc1 | -21% | u | -4% | u | u | -28%
Oc1ccccc1C1CC(c2cccs2)=NC(c2cccc(Br)c2)N1 (stereo not given) | u | 51% | u | i | 20µM* | -61%
CC1Cn2cc(C(=O)Nc3cccc(C(F)(F)F)c3)c(=O)c3c(Cl)ccc(c32)O1 (stereo not given) | x | -10% | x | i | 1% | 2%
Cc1cc(C)n(Cc2ccc(NC(=O)c3nn(C)cc3[N+](=O)[O-])cc2)n1 | 6.3µM* | 19% | 10µM* | i | u | -5%
CN(C)c1ccc(C(C[N+](=O)[O-])c2c(N)n(C)c(=O)n(C)c2=O)c(F)c1C#N (stereo not given) | u | x | u | x | u | 11µM*
S=C(NN=C(c1ccccc1)c1ccccn1)N(Cc1ccccn1)Cc1ccccn1 | 8.2µM* | 0.89µM* | 16µM* | x | u | -85%
SMILES | HT1080 IDH1KD tx | ATXN2 expr inh | HT1080NT lethal | S2 tox | TGFb SMAD3 inh | HepG2 tox
CCOC(=O)C1Nc2ccccc2C2C(O)C(O)CC12 (stereo not given) | u | -34% | u | u | u | -31%
CCN(C(=O)CSc1nc2ccccc2n1CC(=O)NCc1ccc(OC)cc1)c1ccccc1 | x | 5% | x | i | 2% | -14%
O=C(CNS(=O)(=O)Cc1ccccc1)NNc1ccccc1 | 4.1µM* | -32% | u | u | -3% | 1%
S=C(NN=Cc1ccccn1)N(Cc1ccccn1)Cc1ccccn1 | u | 7.9µM* | -21% | u | u | -21%
CN(c1cccc(NC(=O)CN(c2ccc(C34CC5CC(CC(C5)C3)C4)cc2)S(C)(=O)=O)c1)S(C)(=O)=O | 20µM* | u | u | u | 11µM* | -31%
O=S1(=O)CCOC[C@H](c2ccccc2)N1Cc1ccc(Cl)cc1Cl | x | x | x | x | u | -36%
O=S(=O)(Nc1cccc2ccccc12)c1cccc2ccccc12 | x | x | x | x | u | -28%
COc1ccc(N2CCN(CCCNC(=O)c3cnn(-c4ccc(C)cc4)c3-n3cccc3)CC2)cc1 | x | x | x | x | u | -15%
Cc1ccc(OCCn2cc(C=O)c3ccccc32)cc1 | 1% | u | 1% | i | 11µM* | -14%
Cc1ccc(S(=O)(=O)Nc2ccc(C(OC(=O)c3ccccc3[N+](=O)[O-])(C(F)(F)F)C(F)(F)F)cc2)cc1 | u | -3% | -13% | i | 10µM* | 10µM*
CCCCCCCCCCCCCCCCCCN(CCCCCCCCCCCCCCCCCC)c1ccc(C=O)cc1 | x | x | x | x | 1% | 4%
CCN1CCN(c2ncc3c(n2)CC(c2ccc(OC)c(OC)c2)CC3=O)CC1 (stereo not given) | 13µM* | -24% | 11µM* | i | 15% | 3%
CCCN(CCC)C(=O)c1nn(C)c2c1CSc1ccc(C)cc1-2 | x | -6% | x | u | -1% | -19%
COc1ccc(CN2C(=O)c3cccnc3C2=O)cc1S(=O)(=O)N(C)c1ccc(C)cc1 | 3% | 10% | 20% | i | -3% | -1%
COc1ccc(C(=O)Nc2cc(-c3cccc(C)c3)nn2-c2ccccc2)cc1 | x | -2% | x | u | -6% | -13%
COc1ccc(-c2n[nH]c(C(F)(F)F)c2-c2cc3ccccc3o2)c(O)c1 | u | u | u | u | u | 13µM*
COCCCNC(=O)c1ccc(-n2nc(C(F)(F)F)cc2-c2cccs2)cc1 | -5% | -36% | 0% | i | -17% | -18%
COc1ccc2c(c1)CCc1cnc(-n3ncc(C(=O)NCc4cc(C)no4)c3C3CC3)nc1-2 | x | x | x | i | x | x
CN(Cc1c(F)cccc1Cl)C(=O)c1cccc(S(=O)(=O)N2CCN(Cc3ccccc3)CC2)c1 | -2% | -10% | -4% | i | u | -16%
O=C(Nc1ccc(/C=C/c2ccc(NC(=O)c3cc(S(=O)(=O)O)c4cccnc4c3O)cc2S(=O)(=O)O)c(S(=O)(=O)O)c1)c1cc(S(=O)(=O)O)c2cccnc2c1O | x | x | x | i | x | x
CC(C)Cc1ccc(-c2cc3nc(NCCCn4ccnc4)ccn3n2)cc1 | u | 5% | 16µM* | i | u | -52%
